Assay [1] concerns Wnt5a (protein binding on small-molecule microarray). The experiment in a line: Wnt5a binders on small-molecule microarray, primary screen, biophysical, 635/667 nm fluorescence (AID 1142).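 Further: fluorescence read at 667 nm with signal to noise per printed feature.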 Conditions: 635 nm fluorescence, higher = more signal.
Assay [2] in a line: cell viability in Huh7 cells, primary screen, cytotoxicity control for HCV replication inhibitor project, CellTiter-Glo luminescence, basal, 48 h (AID 1143).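 Further: Huh7 hepatoma cells carrying a hepatitis C replication reporter with no stimulus; test concentration not given here.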 The note with it: Huh7 HCV replicon, higher = more signal, called active from +8 up or from −8 down. (In general: ATP-based viability assays read luminescence as a measure of living cells.)
Assay [3] can be described thus: P. aeruginosa biofilm formation inhibitors, primary screen, PAO1 strain, BacTiter-Glo luminescence, LB-PBS (AID 1144). Conditions: 12 h, higher = more signal.
Assay [4] can be described thus: CREB reporter modulators without forskolin, primary screen, cell-based, PC12, CRE-LacZ reporter, unstimulated (AID 1145). Conditions: no forskolin, luminescence, 4.5 h, higher = more signal, called active from +8 up or from −8 down.
The nature of assay [5]: CREB reporter modulators under forskolin, primary screen, cell-based, PC12, CRE-LacZ reporter, forskolin-stimulated (AID 1146).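 Further: PC12 cells with 6xCRE LacZ reporter stimulated by forskolin 10 µM; beta-galactosidase reporter signal reflecting CREB driven transcription.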 The note with it: luminescence, 4.5 h, higher = more signal, called active from +8 up or from −8 down.
The target of assay [6] is Streptavidin (Streptomyces avidinii) (UniProt P22629). The experiment in a line: streptavidin binders on small-molecule microarray, primary screen, artefact control for SMM compound annotation, biophysical, 635/667 nm fluorescence (AID 1147).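 Further: signal reflects streptavidin binding to arrayed compounds as a control protein.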 Conditions: streptavidin binding, higher = more signal.
Sequence of Streptavidin (Streptomyces avidinii) (P22629 whole entry, looked up): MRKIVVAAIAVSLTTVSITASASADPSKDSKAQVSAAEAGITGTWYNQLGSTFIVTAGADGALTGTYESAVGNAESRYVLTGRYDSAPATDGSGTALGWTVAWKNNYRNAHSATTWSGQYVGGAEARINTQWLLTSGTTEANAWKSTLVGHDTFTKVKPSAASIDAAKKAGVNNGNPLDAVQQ
A short description of assay [7]: small-molecule binders of probe aInhba, primary screen, biochemical, small-molecule microarray, 635/667 nm fluorescence (AID 1148).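 Further: score merges 667nm spot fluorescence with signal-to-noise for antibody binding to printed compounds.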 Conditions: higher = more signal.
Assay [8] concerns the target Torsin-1A (Homo sapiens) (UniProt O14656). The experiment in a line: torsin A binders from cell lysate, primary screen, small-molecule microarray, wild-type, 635/667 nm (AID 1149). The note with it: COS7 hTOR1A-WT lysate, 635 nm fluorescence, higher = more signal.
The target is the same in assay [9]. In words: small-molecule binders of mutant TOR1A in lysate, primary screen, cell lysate, small-molecule microarray, COS7 lysate, 635/667 nm fluorescence (AID 1150).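 Further: score pools 667 nm emission and signal to noise measuring lysate protein binding.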 Conditions: COS7 hTOR1A mutant lysate, 635 nm fluorescence, higher = more signal.
The test system of assay [10] is Sonic hedgehog protein (Shh). In words: small-molecule binders of Shh protein, primary screen, biochemical, small-molecule microarray, 635/667 nm fluorescence (AID 1151).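 Further: Shh protein binding to compounds spotted on small-molecule microarray slides; score combines spot fluorescence intensity with signal-to-noise across triplicate slides.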 Conditions: small-molecule microarray binding, 635 nm fluorescence; higher = more signal.
The nature of assay [11]: E. coli DRC41 culture turbidity changes, primary screen, E. coli filamentation inducer project, strain DRC41, OD650, 48 h (AID 1152).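 Further: E. coli MC1000 strain DRC41 lacking acrAB efflux pump and sulA.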 The note with it: E. coli DRC41 (acrAB sulA), higher = more signal, called active from +8 up or from −8 down.
A short description of assay [12]: small-molecule binders of probe aLefty1, primary screen, biochemical, small-molecule microarray, 635/667 nm fluorescence (AID 1153).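 Further: score merges spot fluorescence with signal-to-noise ratio from the scanned slide images.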 The note with it: higher = more signal.
Assay [13] in a line: PSAC antagonists in infected red cells, primary screen, cell-based, P. falciparum Indochina, OD700, 1 h (AID 1154). Conditions: P. falciparum Indochina infected RBC osmotic lysis, higher = more signal, called active from +8 up or from −8 down.
Assay [14] can be described thus: PSAC antagonists in infected red cells, primary screen, cell-based, P. falciparum Indochina, OD700, 2 h (AID 1155).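 Further: lysis reports solute entry through the parasite surface anion channel PSAC; channel blockers reduce lysis of infected cells.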 Conditions: P. falciparum Indochina infected erythrocytes, osmotic lysis OD700; higher = more signal, called active from +8 up or from −8 down.
Assay [15] is described as follows: osmotic lysis modulators in infected erythrocytes, primary screen, PSAC antagonist project, cell-based, P. falciparum Indochina, OD700, 3 h (AID 1156). The note with it: higher = more signal, called active from +8 up or from −8 down.
Assay [16] is described as follows: PSAC antagonists in infected red cells, primary screen, cell-based, P. falciparum Indochina, OD700, 18 h (AID 1157). Conditions: P. falciparum Indochina infected erythrocytes, osmotic lysis OD700, 18 h; higher = more signal, called active from +8 up or from −8 down.
The nature of assay [17]: modulators of S6 phosphorylation in cells, primary screen, cell-based, A549, cytoblot, luminescence, serum-stimulated (AID 1158).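 Further: serum-stimulated A549 lung adenocarcinoma cells; signal is phosphorylated S6 detected by cytoblot immunostaining with HRP secondary.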 The note with it: A549 phospho-S6 cytoblot, 5 h, higher = more signal.
For assay [18], the target named is NADPH oxidase 2 (Homo sapiens) (UniProt P04839). In words: NOX2-dependent H2O2 signal modulators, primary screen, NOX inhibitor project, cell-based, HEK293-NOX2, PMA-stimulated, Amplex Red fluorescence (AID 1159). Further: test concentration not given here. Conditions: 45 min, higher = more signal, called active from +8 up or from −8 down.
Sequence of NADPH oxidase 2 (Homo sapiens) (P04839 whole entry, looked up): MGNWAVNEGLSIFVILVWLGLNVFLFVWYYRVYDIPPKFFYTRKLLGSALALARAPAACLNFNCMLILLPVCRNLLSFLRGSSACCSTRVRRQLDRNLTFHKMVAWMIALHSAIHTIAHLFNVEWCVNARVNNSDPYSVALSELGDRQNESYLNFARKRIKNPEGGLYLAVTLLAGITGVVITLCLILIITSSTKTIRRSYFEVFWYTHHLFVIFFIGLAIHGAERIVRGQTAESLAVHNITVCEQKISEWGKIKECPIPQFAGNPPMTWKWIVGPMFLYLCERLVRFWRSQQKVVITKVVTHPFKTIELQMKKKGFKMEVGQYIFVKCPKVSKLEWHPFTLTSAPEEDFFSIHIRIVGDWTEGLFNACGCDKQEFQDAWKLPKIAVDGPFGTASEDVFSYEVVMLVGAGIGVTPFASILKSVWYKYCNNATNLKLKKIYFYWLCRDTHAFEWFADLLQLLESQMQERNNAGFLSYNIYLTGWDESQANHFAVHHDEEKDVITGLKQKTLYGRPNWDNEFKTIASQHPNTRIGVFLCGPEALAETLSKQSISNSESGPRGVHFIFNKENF
For assay [19], the target named is NADPH oxidase 4 (Homo sapiens) (UniProt Q9NPH5). In words: NOX4-dependent H2O2 signal modulators, primary screen, NOX inhibitor project, cell-based, HEK293-NOX4, tetracycline-induced, Amplex Red fluorescence (AID 1160). The note with it: 45 min, higher = more signal, called active from +8 up or from −8 down.
Sequence of NADPH oxidase 4 (Homo sapiens) (Q9NPH5 whole entry, looked up): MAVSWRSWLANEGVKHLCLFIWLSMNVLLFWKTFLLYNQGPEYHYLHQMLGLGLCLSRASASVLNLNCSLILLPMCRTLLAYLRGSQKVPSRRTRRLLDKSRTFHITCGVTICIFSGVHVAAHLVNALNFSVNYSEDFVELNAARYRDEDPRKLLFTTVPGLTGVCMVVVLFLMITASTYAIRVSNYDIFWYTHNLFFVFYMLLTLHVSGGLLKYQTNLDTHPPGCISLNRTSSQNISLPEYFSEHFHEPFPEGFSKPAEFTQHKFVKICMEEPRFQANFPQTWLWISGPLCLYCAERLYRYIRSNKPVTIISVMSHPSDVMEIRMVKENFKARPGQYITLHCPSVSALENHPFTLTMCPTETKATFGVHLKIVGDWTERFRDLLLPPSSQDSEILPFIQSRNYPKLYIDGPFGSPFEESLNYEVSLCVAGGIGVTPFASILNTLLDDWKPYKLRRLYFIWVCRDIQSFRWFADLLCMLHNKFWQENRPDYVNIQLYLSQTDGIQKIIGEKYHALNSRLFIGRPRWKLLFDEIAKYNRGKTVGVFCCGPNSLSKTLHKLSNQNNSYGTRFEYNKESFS
Assay [20] addresses NADPH oxidase 5 (Homo sapiens) (UniProt Q96PH1). The experiment in a line: NOX5-dependent H2O2 signal modulators, primary screen, NOX inhibitor project, cell-based, HEK293-NOX5, Amplex Red fluorescence (AID 1161). Conditions: HEK293-NOX5, ionomycin, 45 min, higher = more signal.

Calls of active or inactive are those of the source. Unless noted, how the calls were made is not given here.

Sequence of Torsin-1A (Homo sapiens) (O14656 whole entry, looked up): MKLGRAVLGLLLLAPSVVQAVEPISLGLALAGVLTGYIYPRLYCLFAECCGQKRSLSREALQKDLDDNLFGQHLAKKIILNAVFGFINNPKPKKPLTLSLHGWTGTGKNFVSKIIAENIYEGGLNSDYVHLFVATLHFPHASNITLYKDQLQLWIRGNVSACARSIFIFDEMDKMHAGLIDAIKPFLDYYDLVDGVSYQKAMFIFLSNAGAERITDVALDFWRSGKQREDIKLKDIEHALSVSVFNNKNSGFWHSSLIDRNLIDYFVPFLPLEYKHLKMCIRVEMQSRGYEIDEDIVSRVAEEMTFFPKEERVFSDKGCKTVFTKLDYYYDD
Sequence of NADPH oxidase 5 (Homo sapiens) (Q96PH1 whole entry, looked up): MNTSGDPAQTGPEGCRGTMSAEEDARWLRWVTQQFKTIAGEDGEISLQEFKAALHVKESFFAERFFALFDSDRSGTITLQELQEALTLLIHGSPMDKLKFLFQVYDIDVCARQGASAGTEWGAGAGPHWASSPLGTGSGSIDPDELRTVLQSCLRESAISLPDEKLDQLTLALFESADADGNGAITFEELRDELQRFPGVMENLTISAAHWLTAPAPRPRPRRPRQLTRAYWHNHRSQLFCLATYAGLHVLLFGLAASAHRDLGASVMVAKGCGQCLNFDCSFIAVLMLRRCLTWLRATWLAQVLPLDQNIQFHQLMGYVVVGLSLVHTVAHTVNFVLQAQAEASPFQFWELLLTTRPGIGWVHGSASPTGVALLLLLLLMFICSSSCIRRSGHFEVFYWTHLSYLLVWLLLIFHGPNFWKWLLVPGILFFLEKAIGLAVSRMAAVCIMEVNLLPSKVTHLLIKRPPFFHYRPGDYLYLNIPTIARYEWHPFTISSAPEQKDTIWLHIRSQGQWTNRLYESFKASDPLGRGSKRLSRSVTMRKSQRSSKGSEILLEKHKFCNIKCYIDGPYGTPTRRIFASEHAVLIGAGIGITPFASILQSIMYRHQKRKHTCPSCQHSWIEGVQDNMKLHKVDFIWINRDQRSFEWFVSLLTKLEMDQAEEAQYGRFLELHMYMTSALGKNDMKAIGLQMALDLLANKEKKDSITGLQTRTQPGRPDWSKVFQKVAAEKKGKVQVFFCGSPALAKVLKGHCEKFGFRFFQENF

Take `O=C1[C@H]2[C@H]3[C@H](O)[C@H](O)CC(=NO[C@@H]4O[C@H](CO)[C@@H](O)[C@H](O)[C@H]4O)[C@@H]3CC[C@H]2C(=O)N1C1CCCCC1`: the composite z-score is 0.258 in [1]; 0.247 in assay [6]; 0.0342 in assay [7]; 0.603 with Torsin-1A (Homo sapiens) [8]; 0.0159 in the assay with Torsin-1A (Homo sapiens) [9]; 0.635 in assay [10]. Also, the composite z-score in assay [12] was -0.126. Besides, the z-score in assay [2] was 0.0805 (inactive); in assay [3] it was 0.577 (inactive); in assay [4], 0.342 (inactive); in [5], 0.758 (inactive); in assay [11], 0.381 (inactive); in assay [13] it was 0.785 (inactive). In addition, the z-score in assay [14] is 0.636 (inactive); in assay [15], 1.04 (inactive); in assay [16], 0.228 (inactive); in [17], 0.322; in assay [18], -0.336 (inactive); in [19] it was 0.607 (inactive). For the same compound, the z-score in [20] is 0.573.

In the case of `COc1ccc(COC(=O)NN=C2C[C@@H](O)[C@@H](O)[C@@H]3[C@@H]4C(=O)N(Cc5ccccc5)C(=O)[C@@H]4CC[C@@H]23)cc1`, the composite z-score is -0.0129 in [1]; -0.323 in [6]; 0.0785 in assay [7]; -0.0532 in the assay with Torsin-1A (Homo sapiens) [8]; 0.226 in the assay with Torsin-1A (Homo sapiens) [9]; 0.111 in assay [10]. The compound further registered a composite z-score in assay [12] of -0.0691. The z-score in [2] was -0.19 (inactive); in assay [3], 0.99 (inactive); in [4], -0.655 (inactive); in assay [5], 0.426 (inactive); in [11] it was 0.619 (inactive); in assay [13], 1.48 (inactive). The z-score in assay [14] is 0.363 (inactive); in assay [15] it was -0.188 (inactive); in assay [16] it was 0.648 (inactive); in assay [17] it was -0.12; in [18] it was -6.33 (inactive); in [19], 0.284 (inactive). Further, in assay [20], the z-score is -0.234.

As to `CC(C)CON=C1C[C@@H](O)[C@@H](O)[C@@H]2[C@@H]3C(=O)N(C(C)(C)C)C(=O)[C@@H]3CC[C@@H]12`, the composite z-score in assay [1] was 0.167; in assay [6], 0.0099; in [7], -0.261; with Torsin-1A (Homo sapiens) [8], 3.07; with Torsin-1A (Homo sapiens) [9], 3.23; in assay [10], 1.28. For the same compound, the composite z-score in assay [12] is -0.268. In addition, the z-score in [2] was -2.95 (inactive); in [3], -0.811 (inactive); in assay [4], 1.7 (inactive); in assay [5] it was 0.549 (inactive); in [11] it was -1.53 (inactive); in assay [13], 0.778 (inactive). Moreover, the z-score is -0.692 (inactive) in assay [14]; 0.695 (inactive) in assay [15]; -2.29 (inactive) in assay [16]; 1.13 in [17]; 0.571 (inactive) in [18]; -0.75 (inactive) in [19]. For the same compound, in assay [20], the z-score was -2.22.

For the compound `CCN1C(=O)[C@H]2[C@H]3[C@H](O)[C@H](O)CC(=NO[C@@H](C)c4cc(-c5c(C)cc(C)cc5C)no4)[C@@H]3CC[C@H]2C1=O`, the composite z-score amounted to 0.266 in assay [1]; 0.203 in [6]; 0.0756 in assay [7]; 1.22 in the assay with Torsin-1A (Homo sapiens) [8]; 1.33 with Torsin-1A (Homo sapiens) [9]; 1.15 in assay [10]. The composite z-score in assay [12] is -0.103. The z-score is -1.74 (inactive) in [2]; 0.847 (inactive) in assay [3]; 2.08 (inactive) in [4]; 0.205 (inactive) in assay [5]; 0.663 (inactive) in [11]; 2.34 (inactive) in assay [13]. Also, the z-score is 0.496 (inactive) in assay [14]; 0.504 (inactive) in [15]; 0.588 (inactive) in assay [16]; -0.428 in assay [17]; 0.204 (inactive) in [18]; 0.175 (inactive) in [19]. Further, the z-score in assay [20] came to 0.211.

Turning to `CC(C)C(=O)N[C@H]1CCCN1C(=O)C=Cc1ccccc1`, the composite z-score in assay [1] was 0.121; in assay [6], 0.111; in [7], 0.0173; with Torsin-1A (Homo sapiens) [8], 0.445; with Torsin-1A (Homo sapiens) [9], 0.231; in assay [10], 0.769. In assay [12], this compound registered a composite z-score of 0.271. Besides, the z-score in [2] was 0.623 (inactive); in [3] it was 0.186 (inactive); in assay [4], -0.255 (inactive); in assay [5], -0.135 (inactive); in assay [11], -1.05 (inactive); in [13], 1.35 (inactive). The z-score in [14] was 0.627 (inactive); in assay [15] it was 0.632 (inactive); in [16], 0.346 (inactive); in [17] it was -0.53; in assay [18], 0.679 (inactive); in assay [19], 0.913 (inactive). In addition, the z-score in assay [20] was -0.732.

These data come from PubChem BioAssay.
